In PubChem BioAssay (NCATS) one finds activation and Potency data, which are given here for 37 compounds.

Results filed as inconclusive are left out. A call without a number means that no potency is given here. A number with no mark means an inactive call. Active and inactive are the calls of the source. Calls come from the whole dose curve; as a rule, active = well fitted activation curve with a large enough effect; inconclusive = small, poorly fitted or top-dose-only effect, or another doubt; inactive = no such curve, though single readings can be large or run the other way.
Potency is the fitted concentration of half-maximal effect.

The assay addresses Rap guanine nucleotide exchange factor 3 (Homo sapiens) (UniProt O95398). The experiment in a line: Counterscreen qHTS for agonist of cAMP-regulated guanine nucleotide exchange factor 3 (EPAC1) (AID 1645889). Note: nearly all actives have a fitted effect of over 40% in size. The following applies: EPAC1 Rap1B-BODIPY-GDP exchange, fluorescence; series mostly up to 154 µM. In a few lines:
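Rap1B-BODIPY-GDP 250 nM + GDP 50 uM; cpds 7-pt, final 9.74 nM–152 uM (activator mode) or from 7.32 nM upwards (inhibitor mode); RT; FI 480/540 nm at 5 and 30 min, then ± cAMP, reread.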
In the case of `COC(=O)c1ccc2nc(-c3ccc(F)cc3)c(Cc3ccccc3)n2c1`, the activation is 19.8% [at 30.8 µM].
In the case of `O=C(c1noc2c1CCc1ccccc1-2)N1CCCc2ccccc21`, the Potency result was “inactive”.
In the case of `CC1CN(c2nc(-c3ccccc3)nc3ccccc23)CC(C)O1` (configuration not stated), the activation is 21.3% [at 30.8 µM].
As to `C=C1SC(Nc2c(C)cc(C)cc2C)=NC12CCCCC2`, the Potency result was “inactive”.
As to `Cc1ccc(-c2nn3cnnc3c3ccccc23)cc1C`, the activation is 5.84% [at 30.8 µM].
With `COc1ccccc1C1CC(=O)Oc2cc(C)c(Cl)c(C)c21` (configuration not stated), the activation was 15.1% [at 30.8 µM].
For the compound `CC1CN(c2nc3ccccc3cc2-c2ccccc2)CC(C)O1` (configuration not stated), the Potency entry is “inactive”.
With `Cc1cc2nc3c(=O)n(C)c(=O)n(C)c3nc2cc1N=CN(C)C`, the Potency is 44.7 µM (active).
Consider `COc1ccc(N2C(=O)[C@H]3CCC=C[C@H]3[C@@H]2c2ccccc2Br)cc1`, for which the Potency entry was “inactive”.
Consider `COC(=O)c1ccc2nc(-c3ccc(F)cc3)c(CC3CCCCC3)n2c1`, for which the activation is 6.82% [at 30.8 µM].
Consider `CCOC(=O)C1Oc2ccccc2C(c2ccc(C)cc2)=C1C(=O)OC` (configuration not stated), for which the Potency result is “inactive”.
On the same count and under the same terms, then `C=CCOc1ccc(/C=N/NC(C)=O)cc1OCC`, with “inactive”; and `CC(OC(=O)c1ccccc1Oc1ccccc1)C(=O)NC1CC1` (configuration not stated), with “inactive”; and `COc1ccccc1-c1oc2ccccc2c1-c1ccc2c(c1)OCO2`, with “inactive”.
For `COc1cc(C)c(S(=O)(=O)N2CCCC2)cc1C(C)C`, the activation was 14.6% [at 30.8 µM].
As for `C=C[C@]1(C)C[C@@H](OC(=O)CSCCN(CC)CC)[C@]2(C)C(C)CC[C@]3(CCC(=O)[C@H]32)[C@@H](C)[C@@H]1O` (some centres not stated), the Potency entry was “inactive”.
On to `CCCC(CNC(C)=O)(C1=CCCCC1)c1ccccc1` (configuration not stated), for which the activation is 15.1% [at 30.8 µM].
Consider `COC(=O)c1cn(C(=O)c2ccc(C)cc2C)c2ccccc12`, for which the Potency result is “inactive”.
On to `Cc1ccc(S(=O)(=O)N2[C@@H](c3ccc(C(C)(C)C)cc3)C(C(=O)O)=CC[C@H]2c2ccc(Cl)cc2)cc1`, for which the Potency entry was “inactive”.
For `COC(=O)c1ccccc1C(=O)c1c(C)cc(C)cc1C`, the activation was 0.931% [at 30.8 µM].
For the compound `O=C(/C=C/c1cccc(Cl)c1Cl)OCC(=O)N1CCOCC1`, the Potency entry is “inactive”.
On to `Cc1ccc(S(=O)(=O)N2[C@@H](c3ccc(C(C)(C)C)cc3)C(C(=O)O)=CC[C@H]2c2cccc(Cl)c2)cc1`, for which the Potency result was “inactive”.
On to `CCOC(=O)C1Oc2ccccc2C(c2ccc(F)cc2)=C1C(=O)OC` (configuration not stated), for which the activation was 13.2% [at 30.8 µM].
With `Cc1ccc2cccc(Oc3nnnn3-c3ccccc3)c2n1`, the Potency entry is “inactive”.
`O=C1OC(c2ccccc2)(c2cc(Br)c(O)c(Br)c2)c2ccccc21` (configuration not stated): the Potency result is “inactive”.
In the case of `C=CCSc1nc2ccccc2c(=O)n1Cc1ccccc1`, the activation was 7.4% [at 30.8 µM].
Regarding `c1ccc(CNc2c(-c3cccc(SC4CCCCC4)c3)nc3ccccn23)cc1`, the activation was 4.1% [at 30.8 µM].
With `COC(=O)c1ccc2nc(-c3ccc(OC)c(OC)c3)c(CC3CCCCC3)n2c1`, the Potency result was “inactive”.
Consider `COc1ccc(N2C(=O)CSC2c2ccccc2F)c(OC)c1` (configuration not stated), for which the Potency entry was “inactive”.
Consider `O=C1[C@H]2CCC=C[C@H]2[C@H](c2ccccc2Br)N1Cc1ccccc1`, for which the Potency entry was “inactive”.
As for `Fc1cc(F)cc(-c2c(-c3ccccc3)ncc3ccc(F)cc23)c1`, the Potency entry is “inactive”.
In the case of `Cc1ccc(C2N(c3cccc(Cl)c3)C(=O)N3CCCN23)cc1` (configuration not stated), the activation was 3.03% [at 30.8 µM].
Regarding `O=C(O)c1cc(Nc2cc(Cl)c3nonc3c2[N+](=O)[O-])ccc1O`, the Potency entry is “inactive”.
With `COc1ccc(S(=O)(=O)N2CCCC2)c(Cl)c1Cl`, the activation was 0.265% [at 30.8 µM].
As for `O=C(O)CCCN1C(=O)/C(=C/c2cn(-c3ccccc3)nc2-c2cccs2)SC1=S`, the Potency is 15.8 µM (active).
On to `COC(=O)c1ccc2nc(-c3cccc(Br)c3)c(Cc3ccsc3)n2c1`, for which the activation was 17.8% [at 30.8 µM].
Turning to `CCCCC1=C(C(=O)OCC)C(C(=O)OCC)Oc2ccccc21` (configuration not stated), the Potency entry was “inactive”.
